For 53 compounds, INHIBITION results are on record in ChEMBL document CHEMBL4513216, “Probing the Open Global Health Chemical Diversity Library for Multistage-Active Starting Points for Next-Generation Antimalarials” (ACS Infect Dis, 2020).

Each structure is given as a SMILES string. About 8,600 (12%) of roughly 69,000 compounds showed an effect of 50% or more. Only a selection was taken, and strong results are over-represented in it overall.

The test concerns Plasmodium berghei. Kind of test: Screen against P. berghei liver stage (PbLuc), transformed with Luciferase, at 10uM. The class given is functional, HepG2. As to conditions: tested at 10 uM.
As to `c1cnn(CCNCc2nnc(C3CC3)o2)c1`, the INHIBITION was 53.5%. The result for `O[C@@]1(Cn2cnc(Cl)c2Cl)CCCN2CCCC[C@@H]21` reads 40.3%. To `O=C1NCCN1C1CCN(Cc2nc(-c3ccc(F)cc3)no2)CC1` belongs 93.6%; to `CC(C)(C)Nc1c(C2CCN(C(=O)C(C)(C)C)CC2)nc2ccccn12`, 30.3%. The result for `Cc1n[nH]c(C2CN(CC(=O)NCc3cccs3)CCO2)n1` (stereo not drawn) reads 8.9%. As for `CC(C)C(NC(=O)NCCNc1cnccn1)c1cccs1` (stereo not drawn), the INHIBITION came out at 36.1%. To `Cn1cc(C(=O)N2CCN(Cc3ccsc3)CC2)cn1` belongs -2.825%; to `Cc1sc2ncc(-c3ccnc(NC4CCN(C)CC4)n3)c(=O)n2c1C`, 24.8%. To `COCCC(=O)N1CCc2nc(N3CCOCC3)nc(NC(C)C)c2C1` belongs 76.5%; to `CCN1CCC(NC(=O)N(C)Cc2csc3ccccc23)CC1`, 27.6%. As to `CCCc1cnc(C)nc1N1CCC(Cc2cccc(C(N)=O)c2)C1` (stereo not drawn), the INHIBITION is 52.2%. To `COc1ccccc1CN1CC[C@]2(C[C@H](OC)CO2)C1` belongs -29.2%; to `Clc1ccc(CN2CCC3(CC2)CC(c2cccnc2)=NO3)cc1`, 46.6%; to `Cc1cccc(OCCSCCn2nc3ccccn3c2=O)c1`, 22%. The result for `c1cnc(-c2noc(C3CN(Cc4ccsc4)C3)n2)cn1` reads 28.3%; that for `Cn1cccc1C(=O)N1CCCCC1c1[nH]ncc1S(C)(=O)=O` (stereo not drawn), 4.08%. Regarding `CNC(=O)c1ccc2c(OC)n(C)nc2c1`, the INHIBITION stood at 20.7%. Take `CC(=O)N1C[C@@H](c2ccsc2)[C@@H]2CN(Cc3ccccc3)CC[C@@H]21`: the INHIBITION was 16.9%.

With `c1ccc(CCN2CCN(C3CCOC4(CCOCC4)C3)CC2)nc1` (stereo not drawn), the INHIBITION turned out to be 7.24%. Take `CN1CCC2(CCN(c3ncc(F)cn3)CC2)C1=O`: the INHIBITION is 30.5%. On to `COCC[C@]1(O)CCN(CC(=O)NCc2ccccc2C)C[C@H]1C`, for which the INHIBITION is given as 46.3%. To `CCn1cnnc1CNC(=O)N(C)Cc1ccc2c(c1)OCCO2` belongs 30.2%; to `COc1cccc(-c2noc(C3CCN(Cc4ccncc4)C3)n2)c1` (stereo not drawn), 78.2%. The result for `CC(C)NC(=O)CNC(=O)c1csc(Cc2ccccc2F)n1` reads -20.6%; that for `CCn1cc(S(=O)(=O)N2CCN(C(=O)c3cc(Br)cs3)CC2)c(C)n1`, 38.3%.

With `CC(C)C(NC(=O)NCC1CC1)c1nnc2n1CCC2` (stereo not drawn), the INHIBITION is 43.4%. The result for `COc1ccc(CN(C(=O)C2CCOCC2)c2ccncc2)cc1` reads 1.7%; that for `CC(C(=O)N1CCCN(c2ccccc2C#N)CC1)n1cccn1` (stereo not drawn), -6.44%.

As to `CCN(CC)S(=O)(=O)N1CCCC1c1nnc2n1CCCCC2` (stereo not drawn), the INHIBITION worked out at 20.9%. To `C[C@@H]1CN(C2CCCCC2)CC[C@@]1(O)C1CCOCC1` belongs 57.7%; to `Cc1cncc(C(=O)N2C[C@@H](C(=O)O)[C@H](C(C)C)C2)c1`, 72.2%; to `CCCn1nccc1NC(=O)CN1CCc2c(nc(C(C)C)n2C)C1`, 12.7%. To `CCN(C(=O)C1Cc2cc(Cl)ccc2O1)C1CC1` (stereo not drawn) belongs 38.3%; to `CN(CCn1ccc2ccccc21)C(=O)Cc1n[nH]c(=O)[nH]1`, 5.38%. The result for `Cn1nc(CN2CCOCC2)c2c1CN(Cc1ccsc1)C2` reads 8.03%.

For `O=C(CCn1cnnc1)N1CCCC(c2ncc[nH]2)C1` (stereo not drawn), the INHIBITION is -12.2%. As to `Cc1cccc(-n2cc(CN3CCN(C)[C@@H]4CS(=O)(=O)C[C@@H]43)cn2)c1`, the INHIBITION was 4.41%. `CCCN1CCN(C(=O)c2ccn(COc3ccc(F)cc3)n2)CC1`: the INHIBITION is on record as 2.69%.

On to `Cc1ccc(NC(=O)Nc2c(O)c3ccccc3oc2=O)cc1`, for which the INHIBITION is reported as 41.6%. The result for `CCNc1nc(C)c(C(=O)N(C)Cc2nc(CC)no2)s1` reads 20.9%; that for `CN1CCc2nc3cc(C(=O)NCc4cccs4)ccc3c(=O)n2CC1`, 21.1%. To `Cc1cc2c(N3CCC(N(C)Cc4cnn(C)c4)CC3)ncnc2s1` belongs 75.7%; to `CCOc1ccccc1N1CCN(C(=O)NCc2cc[nH]n2)CC1`, 49.8%; to `Cc1ccc(Oc2ncccc2C(=O)N(C)CCCN(C)C)cc1`, 30.3%. The result for `Cc1nc(C)n(CC2CCCN(Cc3cccnc3)C2)n1` (stereo not drawn) reads -14.6%; that for `Cn1cc(CN2CCCC23CCN(C(=O)c2cccs2)CC3)cn1`, 28.4%. Regarding `CCc1ncc(C(=O)NCCNC(=O)Cc2ccc(F)cc2)s1`, the INHIBITION was -49.7%. As for `COc1cc(F)ccc1C(C(=O)O)N(C)Cc1ccon1` (stereo not drawn), the INHIBITION is given as -66.4%.

Take `CN(c1ncccc1CNC(=O)c1cscn1)C1CCCCC1`: the INHIBITION is recorded as 26%. As for `CNC(=O)[C@H]1C[C@@H]2CN(S(=O)(=O)c3cccc(C)c3)C[C@@H]2N1C`, the INHIBITION stood at 50.7%. The result for `Cn1ncc(NCc2cc(F)cc(F)c2)c(Cl)c1=O` reads 8.48%. To `CCC1c2cccn2CCN1C(=O)c1ccno1` (stereo not drawn) belongs -48.4%; to `CNC(=O)N1CCC2(CC1)CN(C(C)C)Cc1cc(F)ccc12`, 42.3%.
